# Laboratory results taken from ChEMBL document CHEMBL1961873, “Compounds: GSK PKIS; Assays: Nanosyn kinase panel” (2012).
# Tests used:
# [1] = molecular target: Serine/threonine-protein kinase MARK2 (Homo sapiens) (UniProt Q7KZI7); settings: at 1 µM
# [2] = molecular target: PAS domain-containing serine/threonine-protein kinase (Homo sapiens) (UniProt Q96RG2); settings: at 0.1 µM
# [3] = molecular target: PAS domain-containing serine/threonine-protein kinase (Homo sapiens) (UniProt Q96RG2); settings: at 1 µM
# [4] = molecular target: Phosphorylase b kinase gamma catalytic chain, skeletal muscle/heart isoform (Homo sapiens) (UniProt Q16816); settings: at 0.1 µM
# [5] = molecular target: Phosphorylase b kinase gamma catalytic chain, skeletal muscle/heart isoform (Homo sapiens) (UniProt Q16816); settings: at 1 µM
# [6] = molecular target: T1, Phosphorylase b kinase gamma catalytic chain, liver/testis isoform (Homo sapiens) (UniProt P15735); settings: at 0.1 µM
# T1 sequence (whole entry): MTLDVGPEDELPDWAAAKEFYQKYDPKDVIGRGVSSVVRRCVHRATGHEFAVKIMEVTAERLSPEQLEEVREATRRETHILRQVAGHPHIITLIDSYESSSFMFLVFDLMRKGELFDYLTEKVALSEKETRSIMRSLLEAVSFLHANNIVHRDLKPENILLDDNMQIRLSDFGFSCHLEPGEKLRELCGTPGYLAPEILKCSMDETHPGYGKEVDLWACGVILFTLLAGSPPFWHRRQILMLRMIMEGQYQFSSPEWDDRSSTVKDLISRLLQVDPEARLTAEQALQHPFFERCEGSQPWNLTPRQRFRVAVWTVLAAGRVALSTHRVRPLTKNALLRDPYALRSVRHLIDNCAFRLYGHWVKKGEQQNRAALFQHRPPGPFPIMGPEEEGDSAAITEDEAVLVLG
# [7] = molecular target: T1, Phosphorylase b kinase gamma catalytic chain, liver/testis isoform (Homo sapiens); settings: at 1 µM
# [8] = molecular target: Serine/threonine-protein kinase pim-1 (Homo sapiens) (UniProt P11309); settings: at 0.1 µM
# [9] = molecular target: Serine/threonine-protein kinase pim-1 (Homo sapiens) (UniProt P11309); settings: at 1 µM
# [10] = molecular target: Serine/threonine-protein kinase pim-2 (Homo sapiens) (UniProt Q9P1W9); settings: at 0.1 µM
# [11] = molecular target: Serine/threonine-protein kinase pim-2 (Homo sapiens) (UniProt Q9P1W9); settings: at 1 µM
# [12] = molecular target: Serine/threonine-protein kinase pim-3 (Homo sapiens) (UniProt Q86V86); settings: at 0.1 µM
# [13] = molecular target: Serine/threonine-protein kinase pim-3 (Homo sapiens) (UniProt Q86V86); settings: at 1 µM
# [14] = molecular target: T2, MAP kinase-activated protein kinase 5 (Homo sapiens) (UniProt Q8IW41); settings: at 0.1 µM
# T2 sequence (whole entry): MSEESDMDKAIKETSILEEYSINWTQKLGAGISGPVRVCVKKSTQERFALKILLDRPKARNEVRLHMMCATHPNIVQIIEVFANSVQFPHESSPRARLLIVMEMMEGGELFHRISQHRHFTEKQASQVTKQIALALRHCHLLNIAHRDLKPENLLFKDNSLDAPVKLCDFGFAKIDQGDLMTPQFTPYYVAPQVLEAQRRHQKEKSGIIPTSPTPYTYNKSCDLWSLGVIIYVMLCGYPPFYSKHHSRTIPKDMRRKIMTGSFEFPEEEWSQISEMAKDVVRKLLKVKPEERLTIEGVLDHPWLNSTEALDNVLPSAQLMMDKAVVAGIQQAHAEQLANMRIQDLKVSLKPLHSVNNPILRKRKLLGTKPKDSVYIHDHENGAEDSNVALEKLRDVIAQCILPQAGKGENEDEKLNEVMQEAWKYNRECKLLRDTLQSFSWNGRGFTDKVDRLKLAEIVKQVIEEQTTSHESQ
# [15] = molecular target: T2, MAP kinase-activated protein kinase 5 (Homo sapiens); settings: at 1 µM
# [16] = molecular target: Serine/threonine-protein kinase SIK1 (Homo sapiens) (UniProt P57059); settings: at 0.1 µM
# [17] = molecular target: Serine/threonine-protein kinase SIK1 (Homo sapiens) (UniProt P57059); settings: at 1 µM
# [18] = molecular target: Serine/threonine-protein kinase SIK2 (Homo sapiens) (UniProt Q9H0K1); settings: at 0.1 µM
# [19] = molecular target: Serine/threonine-protein kinase SIK2 (Homo sapiens) (UniProt Q9H0K1); settings: at 1 µM
# [20] = molecular target: T3, Serine/threonine-protein kinase TBK1 (Homo sapiens) (UniProt Q9UHD2); settings: at 0.1 µM;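 note: values are the mean TBK1 inhibition, taken from the GSK PKIS screening data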
# T3 sequence (whole entry): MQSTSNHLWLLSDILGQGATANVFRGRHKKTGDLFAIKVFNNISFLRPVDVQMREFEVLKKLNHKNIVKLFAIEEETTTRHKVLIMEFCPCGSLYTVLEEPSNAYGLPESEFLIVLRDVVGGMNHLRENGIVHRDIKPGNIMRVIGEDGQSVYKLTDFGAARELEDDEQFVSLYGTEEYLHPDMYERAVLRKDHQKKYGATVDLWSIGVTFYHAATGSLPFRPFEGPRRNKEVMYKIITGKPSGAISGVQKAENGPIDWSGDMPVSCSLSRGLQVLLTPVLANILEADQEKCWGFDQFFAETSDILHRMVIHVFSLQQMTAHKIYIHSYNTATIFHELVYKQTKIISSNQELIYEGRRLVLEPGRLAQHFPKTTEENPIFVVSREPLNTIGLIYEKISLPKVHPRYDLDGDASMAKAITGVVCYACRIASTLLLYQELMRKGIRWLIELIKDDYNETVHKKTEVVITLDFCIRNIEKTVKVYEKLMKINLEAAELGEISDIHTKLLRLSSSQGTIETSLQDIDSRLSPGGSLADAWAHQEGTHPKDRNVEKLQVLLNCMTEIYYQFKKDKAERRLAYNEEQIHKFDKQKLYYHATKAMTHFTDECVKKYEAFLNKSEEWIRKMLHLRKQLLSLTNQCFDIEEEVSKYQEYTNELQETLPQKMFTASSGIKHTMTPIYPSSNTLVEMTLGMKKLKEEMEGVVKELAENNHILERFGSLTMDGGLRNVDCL
# Chain of Serine/threonine-protein kinase pim-1 (Homo sapiens) (P11309 whole entry, looked up): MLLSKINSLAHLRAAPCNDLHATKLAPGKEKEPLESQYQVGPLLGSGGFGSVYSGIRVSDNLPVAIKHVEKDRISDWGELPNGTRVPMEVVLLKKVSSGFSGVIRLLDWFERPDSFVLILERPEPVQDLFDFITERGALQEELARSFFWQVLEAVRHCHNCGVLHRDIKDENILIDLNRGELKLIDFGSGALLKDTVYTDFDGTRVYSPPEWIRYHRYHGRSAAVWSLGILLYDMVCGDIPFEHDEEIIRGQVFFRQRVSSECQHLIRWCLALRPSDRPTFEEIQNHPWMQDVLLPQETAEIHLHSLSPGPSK
# Chain of Serine/threonine-protein kinase SIK1 (Homo sapiens) (P57059 whole entry): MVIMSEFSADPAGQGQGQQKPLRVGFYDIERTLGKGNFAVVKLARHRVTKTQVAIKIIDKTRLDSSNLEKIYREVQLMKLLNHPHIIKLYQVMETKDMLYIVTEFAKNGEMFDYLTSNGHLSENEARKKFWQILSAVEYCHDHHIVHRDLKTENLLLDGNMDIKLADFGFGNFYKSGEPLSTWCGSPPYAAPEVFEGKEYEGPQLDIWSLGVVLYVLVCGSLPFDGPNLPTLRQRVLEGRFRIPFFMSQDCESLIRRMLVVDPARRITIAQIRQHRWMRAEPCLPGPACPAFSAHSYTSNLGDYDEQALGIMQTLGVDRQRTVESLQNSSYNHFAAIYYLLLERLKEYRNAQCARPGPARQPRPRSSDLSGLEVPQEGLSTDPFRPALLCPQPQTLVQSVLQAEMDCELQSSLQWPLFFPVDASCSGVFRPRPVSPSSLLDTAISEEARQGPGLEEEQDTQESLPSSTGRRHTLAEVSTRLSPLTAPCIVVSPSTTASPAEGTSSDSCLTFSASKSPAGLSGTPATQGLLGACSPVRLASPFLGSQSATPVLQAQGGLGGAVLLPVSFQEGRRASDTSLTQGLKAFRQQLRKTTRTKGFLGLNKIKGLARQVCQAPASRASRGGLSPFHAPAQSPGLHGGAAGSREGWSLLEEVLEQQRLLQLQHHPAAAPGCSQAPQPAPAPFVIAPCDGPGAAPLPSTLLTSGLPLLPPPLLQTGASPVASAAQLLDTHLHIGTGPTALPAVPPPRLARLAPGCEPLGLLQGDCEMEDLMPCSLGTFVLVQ
# Chain of Serine/threonine-protein kinase SIK2 (Homo sapiens) (Q9H0K1 whole entry, looked up): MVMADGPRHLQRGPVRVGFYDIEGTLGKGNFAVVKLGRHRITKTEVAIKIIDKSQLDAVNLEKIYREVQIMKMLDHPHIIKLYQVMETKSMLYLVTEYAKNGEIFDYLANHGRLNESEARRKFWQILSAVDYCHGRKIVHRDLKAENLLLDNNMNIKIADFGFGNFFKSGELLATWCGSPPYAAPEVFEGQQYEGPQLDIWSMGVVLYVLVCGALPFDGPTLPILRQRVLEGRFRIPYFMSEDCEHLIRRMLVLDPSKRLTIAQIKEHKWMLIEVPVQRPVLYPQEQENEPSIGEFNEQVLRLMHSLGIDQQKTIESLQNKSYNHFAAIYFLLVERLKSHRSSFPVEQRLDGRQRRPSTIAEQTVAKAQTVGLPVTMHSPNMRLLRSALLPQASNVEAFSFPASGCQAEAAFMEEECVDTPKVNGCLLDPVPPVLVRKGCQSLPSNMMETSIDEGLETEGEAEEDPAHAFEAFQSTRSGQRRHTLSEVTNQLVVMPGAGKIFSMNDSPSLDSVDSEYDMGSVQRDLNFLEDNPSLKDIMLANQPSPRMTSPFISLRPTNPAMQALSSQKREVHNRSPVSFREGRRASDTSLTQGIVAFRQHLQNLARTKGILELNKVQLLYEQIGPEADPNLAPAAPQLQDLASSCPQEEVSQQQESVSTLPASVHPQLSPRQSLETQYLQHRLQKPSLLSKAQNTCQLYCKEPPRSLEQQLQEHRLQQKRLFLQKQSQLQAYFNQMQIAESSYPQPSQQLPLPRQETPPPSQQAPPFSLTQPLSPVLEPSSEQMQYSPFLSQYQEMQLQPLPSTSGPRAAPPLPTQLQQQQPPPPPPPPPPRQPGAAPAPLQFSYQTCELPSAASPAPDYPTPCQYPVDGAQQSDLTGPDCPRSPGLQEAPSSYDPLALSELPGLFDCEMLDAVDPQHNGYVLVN
# Chain of PAS domain-containing serine/threonine-protein kinase (Homo sapiens) (Q96RG2 whole entry, the tested form may be a part, canonical isoform): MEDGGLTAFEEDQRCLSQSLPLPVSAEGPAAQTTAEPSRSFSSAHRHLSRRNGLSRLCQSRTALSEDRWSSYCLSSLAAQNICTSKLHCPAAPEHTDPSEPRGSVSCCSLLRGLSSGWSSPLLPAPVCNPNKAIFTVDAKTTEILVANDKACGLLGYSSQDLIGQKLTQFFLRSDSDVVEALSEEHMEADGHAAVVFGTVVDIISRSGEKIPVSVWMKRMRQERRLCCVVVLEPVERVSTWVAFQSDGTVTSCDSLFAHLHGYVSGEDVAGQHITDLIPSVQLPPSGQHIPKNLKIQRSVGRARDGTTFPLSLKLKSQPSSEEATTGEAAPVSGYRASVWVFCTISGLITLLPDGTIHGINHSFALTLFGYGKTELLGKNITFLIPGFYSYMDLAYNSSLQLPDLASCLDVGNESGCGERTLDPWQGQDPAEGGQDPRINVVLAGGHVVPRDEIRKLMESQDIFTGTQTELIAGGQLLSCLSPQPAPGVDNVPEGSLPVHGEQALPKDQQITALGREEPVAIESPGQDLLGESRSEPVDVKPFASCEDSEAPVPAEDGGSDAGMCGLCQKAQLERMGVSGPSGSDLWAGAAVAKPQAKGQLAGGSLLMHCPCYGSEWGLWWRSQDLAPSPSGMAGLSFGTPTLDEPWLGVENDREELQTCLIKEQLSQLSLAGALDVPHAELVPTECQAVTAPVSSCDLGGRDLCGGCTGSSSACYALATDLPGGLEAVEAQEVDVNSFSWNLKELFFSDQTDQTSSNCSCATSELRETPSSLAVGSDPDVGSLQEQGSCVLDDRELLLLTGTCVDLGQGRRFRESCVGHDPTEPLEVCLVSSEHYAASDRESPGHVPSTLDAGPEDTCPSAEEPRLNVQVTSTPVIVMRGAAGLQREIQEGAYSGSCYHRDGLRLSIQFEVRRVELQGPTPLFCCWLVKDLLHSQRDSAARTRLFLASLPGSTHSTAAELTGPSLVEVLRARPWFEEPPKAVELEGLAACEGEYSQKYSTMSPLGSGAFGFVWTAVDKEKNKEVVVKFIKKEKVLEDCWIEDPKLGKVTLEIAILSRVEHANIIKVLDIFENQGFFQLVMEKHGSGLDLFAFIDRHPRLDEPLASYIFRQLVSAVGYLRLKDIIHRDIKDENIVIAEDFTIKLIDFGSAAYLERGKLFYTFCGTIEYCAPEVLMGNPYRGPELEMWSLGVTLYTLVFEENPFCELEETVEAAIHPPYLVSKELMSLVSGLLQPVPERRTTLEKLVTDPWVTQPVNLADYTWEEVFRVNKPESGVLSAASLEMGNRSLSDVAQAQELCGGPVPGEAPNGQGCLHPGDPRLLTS
# Chain of Serine/threonine-protein kinase MARK2 (Homo sapiens) (Q7KZI7 whole entry, the tested form may be a part): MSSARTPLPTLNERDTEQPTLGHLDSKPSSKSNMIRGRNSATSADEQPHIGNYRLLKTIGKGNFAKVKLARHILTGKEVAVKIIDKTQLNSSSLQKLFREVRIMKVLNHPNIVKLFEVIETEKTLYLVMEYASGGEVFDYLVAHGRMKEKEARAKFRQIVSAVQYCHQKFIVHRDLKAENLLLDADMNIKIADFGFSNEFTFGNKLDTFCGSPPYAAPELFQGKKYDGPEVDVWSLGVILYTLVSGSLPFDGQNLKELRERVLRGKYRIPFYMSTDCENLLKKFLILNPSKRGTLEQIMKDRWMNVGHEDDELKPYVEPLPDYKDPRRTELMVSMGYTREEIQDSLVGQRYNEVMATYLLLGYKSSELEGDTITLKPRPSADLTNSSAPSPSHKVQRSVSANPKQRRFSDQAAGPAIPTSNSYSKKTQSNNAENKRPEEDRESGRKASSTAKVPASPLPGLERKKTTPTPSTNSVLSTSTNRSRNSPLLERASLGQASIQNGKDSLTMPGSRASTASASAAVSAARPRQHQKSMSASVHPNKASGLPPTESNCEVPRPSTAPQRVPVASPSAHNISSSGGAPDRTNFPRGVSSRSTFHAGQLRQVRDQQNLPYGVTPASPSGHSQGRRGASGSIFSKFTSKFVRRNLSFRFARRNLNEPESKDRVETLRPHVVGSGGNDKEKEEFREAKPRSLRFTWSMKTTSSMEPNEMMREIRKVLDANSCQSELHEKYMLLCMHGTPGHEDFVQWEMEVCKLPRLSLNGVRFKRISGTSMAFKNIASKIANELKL
# Chain of Serine/threonine-protein kinase pim-2 (Homo sapiens) (Q9P1W9 whole entry, looked up): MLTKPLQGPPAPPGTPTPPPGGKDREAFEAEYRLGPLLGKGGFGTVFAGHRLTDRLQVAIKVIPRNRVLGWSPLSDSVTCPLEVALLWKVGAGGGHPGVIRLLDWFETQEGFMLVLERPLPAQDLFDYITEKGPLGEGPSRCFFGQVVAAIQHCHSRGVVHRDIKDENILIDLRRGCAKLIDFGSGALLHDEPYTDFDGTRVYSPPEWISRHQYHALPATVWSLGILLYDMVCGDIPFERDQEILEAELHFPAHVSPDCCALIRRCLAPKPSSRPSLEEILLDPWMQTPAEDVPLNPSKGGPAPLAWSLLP
Structure (SMILES),inhibition [1],inhibition [2],inhibition [3],inhibition [4],inhibition [5],inhibition [6],inhibition [7],inhibition [8],inhibition [9],inhibition [10],inhibition [11],inhibition [12],inhibition [13],inhibition [14],inhibition [15],inhibition [16],inhibition [17],inhibition [18],inhibition [19],inhibition [20]
COc1cc2ncn(-c3cc(OCc4ccccc4C(F)(F)F)c(C(C)=O)s3)c2cc1OC,1.04%,0.79%,1%,2.96%,2.39%,4.43%,4.18%,-0.09%,0.89%,0.28%,0.86%,0.65%,-0.5%,1.07%,0.82%,-0.57%,5.68%,-0.99%,7.06%,2.89%
CS(=O)(=O)CCNCc1ccc(-c2ccc3ncnc(Nc4ccc(OCc5ccccc5)c(Br)c4)c3c2)o1,-0.56%,-0.29%,0.16%,7%,3.21%,5.03%,4.55%,-0.99%,-0.09%,-3.07%,-3.1%,-0.66%,-0.32%,1.32%,2.06%,2.19%,8.17%,4.6%,4.18%,1.02%
NCc1ccc(-n2c(-c3nonc3N)nc3cnccc32)cc1,23.4%,0%,2.53%,7.71%,16%,6.79%,4.79%,34.4%,82.8%,8.18%,45.2%,16.4%,68.5%,1.5%,1.55%,5.74%,11.6%,5.87%,15.8%,4.35%
O=C(Nc1n[nH]c2cc(-c3cc(F)ccc3F)ccc12)C1CC1,-0.47%,-1.13%,-2.73%,4.9%,5.59%,3.06%,1.94%,-0.51%,1.3%,0.05%,-0.55%,-2.08%,-1.66%,0.74%,0.41%,5.25%,11.2%,10.9%,21.9%,3.98%
COc1cccc(/C=N/Nc2ncnc3c2cnn3-c2cccc(OC)c2)c1,0.57%,-0.3%,-1.16%,0.94%,2.68%,3.6%,2.4%,0.63%,1.58%,-0.75%,-0.53%,0.38%,0.16%,0.99%,1.08%,5.07%,8.61%,5.87%,6.63%,3.28%
O=C1Nc2ccc(I)cc2C1=Cc1cc(Br)c(O)c(Br)c1,2.16%,-2.03%,-1.55%,-0.98%,3.92%,4.05%,4.75%,2.05%,11.4%,0.13%,18.2%,1.85%,17.7%,1.19%,1.78%,8.91%,9.38%,4.92%,9.04%,3.66%
COc1ccc2ncn(-c3cc(O[C@H](C)c4ccccc4Cl)c(C(N)=O)s3)c2c1,0.49%,-0.21%,0.54%,5.98%,7.62%,6%,5%,-0.74%,3.29%,-3.96%,-2.83%,0.05%,4.48%,1.58%,1.26%,4.44%,11.2%,2.04%,0.17%,2.41%
CN(c1ccc(NC(=O)Nc2c(Cl)cccc2Cl)cc1)c1ccnc(Nc2cccc(CS(C)(=O)=O)c2)n1,2.99%,0.68%,2.77%,2.51%,8.06%,2.8%,6.5%,-0.26%,0.34%,0.03%,0.1%,1.1%,3.85%,1.58%,1.46%,5.71%,13.3%,9.6%,10.2%,3.74%
C[C@@H](Oc1cc(-n2cnc3ccc(OC4CCN(C)CC4)cc32)sc1C(N)=O)c1ccccc1Cl,9.93%,-0.56%,0.38%,2.08%,5.16%,5.55%,4.86%,16.1%,65.3%,-4.35%,-3.56%,8.14%,45%,1.31%,1.54%,3.1%,19.3%,6.72%,14%,4.61%
O=C1NC(=O)C(c2cccc(Cl)c2)=C1Nc1ccc(Cl)c(C(=O)O)c1,0.4%,0.25%,1.42%,3.55%,5.32%,4.58%,5.29%,-0.66%,-0.28%,-0.18%,-0.53%,0.54%,0.43%,1.73%,2.67%,4.05%,5.1%,10.7%,4.62%,2.24%
COc1ccc(-c2ccc3c(NC(=O)C4CC4)n[nH]c3n2)cc1,-0.61%,0.2%,2.17%,5.12%,7.79%,0.93%,5.44%,-0.29%,-0.78%,-0.37%,0.38%,0.42%,0.61%,1.05%,2.54%,-0.67%,4.73%,2.86%,6.15%,2.33%
O=C(Nc1n[nH]c2nc(-c3ccc(O)cc3)c(Br)cc12)C1CC1,5.24%,0.21%,0.71%,7.64%,10.7%,6.68%,7.34%,19.7%,65.5%,45.5%,75.2%,31.9%,73.9%,2.42%,3.04%,6.92%,17.1%,14.2%,19.9%,4.12%
O=C(NCC1CC1)c1ccc(-c2cccc(C(=O)NC3CC3)c2)cc1,1.08%,0.62%,-1.02%,1.06%,-2.22%,2.3%,-1.04%,0.15%,0.34%,0.75%,0.96%,-0.84%,-3.1%,0.6%,-0.88%,0.25%,4.41%,-1.64%,-0.16%,2.28%
c1ccc(Oc2ccc(Nc3ncc(-c4ccccc4)o3)cc2)cc1,0.42%,-0.25%,0.08%,0.99%,2.96%,1.62%,0.32%,0.45%,0.21%,0.31%,0.53%,0.36%,1.18%,0.66%,0.94%,2.57%,3.12%,1.87%,1.2%,3.15%
CCc1nccc2c1nc(-c1nonc1N)n2CC,1.67%,0.71%,0.86%,3.65%,1.98%,-0.2%,-2.03%,0.32%,1.23%,0.4%,1.27%,-0.38%,-2.26%,-0.45%,-1.56%,0.62%,4.31%,-4.39%,6.79%,1.12%
